# Assay results as given in PubChem BioAssay AID1259421 (Broad Institute, 2018).
# Several values for one entry are separate records, joined by “and”; a condition that tells them apart may be missing. Equal entries are not always repeated. Screen size: about 6,400 compounds; about 610 (9.5%) were called active. Cut-off read from the data, not from the text of the source: active = activity change below about -70%; inconclusive = no clear call, values can overlap the other calls; inactive = above that. The sample as a whole holds a higher share of actives than the screen did. More than one record can exist for a structure, and the calls need not agree.
# Assay: Toxoplasma gondii ME49Luc growth in HeLa cells, luciferase, no IFN-y, primary screen (AID 1259421)
# Conditions: T. gondii ME49Luc in HeLa, 72 h, stronger effect = lower value, concentration not given here
row,Structure (SMILES),"activity change, negative = inhibition"
1,O=C(O)[C@H](Cc1ccc(Nc2nccc3ccncc23)cc1)NC1=C(Br)C(=O)C12CCCCC2,-35.7% (inactive)
2,C#C[C@]1(O)CC[C@H]2[C@@H]3CCC4=CC(=O)CC[C@@H]4[C@H]3CC[C@@]21C,-67.2% (inactive)
3,CN(C)N(C)C(=O)[C@@]1(Cc2ccccc2)CCCN(C(=O)[C@@H](Cc2c[nH]c3ccccc23)NC(=O)C(C)(C)N)C1,17.2% (inactive)
4,COC(=O)[C@@]1(C)CCC[C@]2(C)c3ccc(O)c(C(C)C)c3CCC12 (some centres undefined),-72.7% (active)
5,Cc1ccc(C(=O)Nc2cccc(C(F)(F)F)c2)cc1Nc1nc(-c2cccnc2)nc2c1cnn2C,-48.8% (inactive)
6,O=C1Cc2c([nH]c3ccc(Br)cc23)-c2ccccc2N1,406% (inactive) and -6.73% (inactive)
7,Cc1ccc(NC(=O)C(C)C)cc1C1CCN(Cc2ccc(Oc3ccc(F)c(F)c3)cc2)CC1,-59.6% (inactive)
8,Cc1nccn1CC1CCC2C(C1=O)c1ccccc1N2C (centres undefined),8.1% (inactive)
9,CC(C)(C)NCC(O)COc1cccc2c1C[C@H](O)[C@H](O)C2 (some centres undefined),4.27% (inactive)
10,CC[C@H](C)[C@H]1O[C@]2(CC[C@@H]1C)C[C@@H]1C[C@@H](C/C=C(\C)[C@@H](O[C@H]3C[C@H](OC)[C@@H](O[C@H]4C[C@H](OC)[C@@H](O)[C@H](C)O4)[C@H](C)O3)[C@@H](C)/C=C/C=C3\CO[C@@H]4[C@H](O)C(C)=C[C@@H](C(=O)O1)[C@]34O)O2,-65% (inactive) and -79.5% (active)
11,Cc1cc(OCc2nnc(SC3CCCC3)n2-c2cccnc2)ccc1-c1ccc(S(C)(=O)=O)cc1,-79.2% (active)
12,CC(C)(C)NC(=O)[C@@H]1CC2CCCCC2CN1C[C@@H](O)[C@H](Cc1ccccc1)NC(=O)[C@H](CC(N)=O)NC(=O)c1ccc2ccccc2n1 (some centres undefined),13.2% (inactive)
13,CCCCCCCCO,2.72% (inactive)
14,COc1cccc(OC)c1-c1cc(C(=O)NC2(C(=O)O)C3CC4CC(C3)CC2C4)nn1-c1ccc(C(=O)N(C)CCCN(C)C)cc1C(C)C (centres undefined),-1.72% (inactive)
15,COc1c(C)c2c(c(O)c1C/C=C(/C)CCC(=O)O)C(=O)OC2,-79.6% (active)
16,COc1cc(Nc2ncc(F)c(Nc3ccc4c(n3)N(COP(=O)(O)O)C(=O)C(C)(C)O4)n2)cc(OC)c1OC,-77% (active)
17,OC(CN1CCNCC1)Cn1c2ccc(Br)cc2c2cc(Br)ccc21 (centres undefined),-61.8% (inactive)
18,C[C@]12CCC(=O)C=C1CCC1C2[C@@H](O)C[C@@]2(C)C1CC[C@]2(O)C(=O)COC(=O)CCC(=O)O (some centres undefined),-4.51% (inactive) and -4.05% (inactive)
19,Cc1cc(Nc2cc(N3CCN(C)CC3)nc(Sc3ccc(NC(=O)C4CC4)cc3)n2)n[nH]1,-15.4% (inactive) and -14.2% (inactive) and -8.95% (inactive)
20,COc1cccc(NC(=O)/C=C/c2ccc(Cl)cc2)c1,290% (inactive) and 329% (inactive)
21,C=C1/C(=C\C=C2/CCC[C@]3(C)[C@@H]([C@H](C)/C=C/C=C/C(O)(CC)CC)CC[C@@H]23)C[C@@H](O)C[C@@H]1O,17.9% (inactive)
22,CCCCCCCCCCCC1C(=O)C(=O)CC(=O)C1=O,-89.4% (active) and -2.92% (inactive)
23,C[C@]12CCC(=O)C=C1C=CC1C2CC[C@@]2(C)C1CC[C@@]21CCC(=O)O1 (some centres undefined),4.56% (inactive) and -4.95% (inactive)
24,COc1cc(OC)c2c(c1)OC(c1ccccc1)CC2=O (centres undefined),34.9% (inactive)
25,CCS(=O)(=O)N1CCN(c2ccc(Nc3ncc(C(N)=O)c(NC4CC4)n3)cc2)CC1,-79.3% (active)

row,Structure (SMILES),"activity change, negative = inhibition"
1,CCn1c(=O)c(-c2ccn[nH]2)cc2c(C)nc(N)nc21,-57.4% (inactive)
2,C=CCN1CC(C(=O)N(CCCN(C)C)C(=O)NCC)CC2c3cccc4[nH]cc(c34)CC21 (centres undefined),5.12% (inactive)
3,COc1cc2ncnc(Nc3ccc(Oc4ccccc4)cc3)c2cc1OC,2.86% (inactive)
4,O=S(=O)(O)c1ccc(-c2c3nc(c(-c4ccc(S(=O)(=O)O)cc4)c4ccc([nH]4)c(-c4ccc(S(=O)(=O)O)cc4)c4nc(c(-c5ccc(S(=O)(=O)O)cc5)c5ccc2[nH]5)C=C4)C=C3)cc1,-0.332% (inactive)
5,CC(C)n1nnc2cc(C(=O)O)ccc21,9.2% (inactive) and 12.9% (inactive)
6,O=C(/C=C/c1ccccc1)NC(NC(=S)Nc1cccc2cccnc12)C(Cl)(Cl)Cl (centres undefined),0.586% (inactive)
7,Cc1c(C)n(Cc2ccccc2)c2ccc(C(=O)OCCN(C)C)cc12,11.3% (inactive)
8,S=c1[nH]c2ccccc2s1,14.8% (inactive) and 4.19% (inactive)
9,CCO[C@@H](Cc1ccc(OCCc2ccc(OS(C)(=O)=O)cc2)cc1)C(=O)O,11% (inactive)
10,CCCCCC/C=C\CCCCCCCc1cccc(O)c1C(=O)O,6.32% (inactive)
11,CC1(C)CC1C(=O)N/C(=C\CCCCSCC(N)C(=O)O)C(=O)O (centres undefined),8.4% (inactive)
12,CCOC(=O)[C@H](CCc1ccccc1)N[C@H]1CCCN2CCC[C@H](C(=O)O)N2C1=O,-4.74% (inactive)
13,C=CCn1c(=O)c2cnc(Nc3ccc(N4CCN(C)CC4)cc3)nc2n1-c1cccc(C(C)(C)O)n1,-82.2% (active)
14,CN1CCN(C2=Cc3ccccc3Oc3ccc(Cl)cc32)CC1,-2.4% (inactive) and 14.5% (inactive)
15,CCOc1ccn(-c2ccc(F)cc2)c(=O)c1C(=O)Nc1ccc(Oc2ccnc(N)c2Cl)c(F)c1,0.966% (inactive)
16,CC(C)=CCc1c(O)cc2oc(C)cc(=O)c2c1O,1.96% (inactive)
17,C#C[C@]1(O)CCC2C3CCC4=Cc5oncc5C[C@]4(C)C3CC[C@@]21C (some centres undefined),-82.2% (active) and -83.7% (active)
18,COC(=O)[C@@H]1CC(=O)O[C@H](C)C/C=C/C=C/[C@H](O)[C@H](C)C[C@H](CC=O)[C@H](OC2O[C@H](C)[C@@H](OC3C[C@@](C)(O)[C@@H](OC(=O)CC(C)C)[C@H](C)O3)[C@H](N(C)C)[C@H]2O)[C@H]1OC (some centres undefined),-63.5% (inactive)
19,COc1ccc2c(c1)c1c3n2CCN(C)C3=NCC1,14.7% (inactive)
20,COc1ccc(C(=O)c2ccc(C)cc2)c(O)c1,154% (inactive) and 98.7% (inactive)
21,CC(=O)c1c(O)cc(O)cc1O,6.7% (inactive)
22,N=[N+]=CC(=O)CC[C@H](N)C(=O)O,0.432% (inactive)
23,CC(=O)N[C@H](Cc1c[nH]c2ccccc12)C(=O)OCc1cc(C(F)(F)F)cc(C(F)(F)F)c1,6.34% (inactive)
24,COc1ccc(-c2nc(N3CCOCC3)c3sc(CN(C)c4ncc(C(=O)NO)cn4)cc3n2)cn1,-89.4% (active)
